Source: PubChem BioAssay
A selection: hits, their analogues and other compounds. The true share with any hit is near 3.3%.
Vaccinia mCherry = qHTS for Stage-Specific Inhibitors of Vaccinia Orthopoxvirus: mCherry Reporter Primary qHTS; Vaccinia virus mCherry reporter infection, fluorescence; Potency, µM (doses to about 36.5 µM), hits mostly inhibitors; 310,000 tested, 0.63% active; AID 720579, 2013; calls by dose curve; tested in A549 cells; further: nearly all actives have a fitted effect of over 35% in size
Vaccinia Venus = qHTS for Stage-Specific Inhibitors of Vaccinia Orthopoxvirus: Venus Reporter Primary qHTS; Vaccinia virus Venus reporter expression, fluorescence; Potency, µM (highest dose often 36.5 µM), hits mostly inhibitors; 330,000 tested, 0.46% active; calls by dose curve; tested in A549 cells; further: nearly all actives have a fitted effect of over 30% in size
HCV inh = qHTS Assay for Inhibitors of Hepatitis C Virus (HCV); Huh7.5.1 HCVcc-Cre infection, luciferase reporter, 44 h; Potency, µM (top dose mostly 41.8 µM), usual class: inhibitors; 340,000 tested, 3.4% active; AID 651820, 2012; active means well fitted inhibition curve with a large enough effect; inconclusive means small, poorly fitted or top-dose-only effect, or another doubt; inactive means no such curve, though single readings can be large or run the other way
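A cell-based infection assay in which seeded cells (1,000 per well) receive test compound after 4 h, are inoculated with HCVcc-Cre at approximately 0.5 moi, and are incubated 44 h before luminescence detection.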
Large screens that a line does not name were inactive.

COC(=O)c1ccc([C@H]2CC(=O)O2)cc1	Vaccinia mCherry 11.2µM, Vaccinia Venus inconclusive
Cc1ccc(NC(=O)c2cnc(SCC(=O)NCC3CCCO3)n(C)c2=O)cc1C (stereo not drawn)	none
CC(Nc1nc(-c2ccc(F)cc2)cs1)c1nc2cc(Cl)c(Cl)cc2n1CCOCCO (stereo not drawn)	Vaccinia mCherry inconclusive, Vaccinia Venus inconclusive
CC1=C(O)C(=O)C=C2C1=CC=C1C2(C)CCC2(C)C3CC(C)(C(=O)O)CCC3(C)CCC12C (stereo not drawn)	Vaccinia mCherry 22µM, Vaccinia Venus 10µM, HCV inh inconclusive
COc1ccc(C(=O)CN(Cc2ccccc2)C2=NCCS2)cc1	none
CCC(C)(C)C1CCC2(CC1)NC(=O)N(CC(=O)N(C)Cc1ccc3c(c1)OCCO3)C2=O (stereo not drawn)	HCV inh 13µM (no result: Vaccinia mCherry, Vaccinia Venus)
C/C(=N\NC(=O)c1cc(C2CC2)nc2ccccc12)c1ccc(O)cc1O	Vaccinia mCherry inconclusive, HCV inh 6.3µM
Cc1oc(-c2ccc(Cl)cc2)nc1CS(=O)CC(=O)NCc1ccccc1 (stereo not drawn)	none
O=C(c1ccc(F)cc1F)N1CCN(c2ccccn2)CC1	none
CCN(CC)c1ncnc2c1ncn2Cc1c(Cl)cccc1Cl	HCV inh 12.6µM
COc1cccc(NC(=O)CCC2CCN(C(=O)c3ccc(C(C)=O)s3)CC2)c1	none (no result: Vaccinia mCherry, Vaccinia Venus)
CCOc1ccc(CNC(=O)C2CCCN(S(=O)(=O)c3ccc4c(ccn4C)c3)C2)cc1 (stereo not drawn)	none (no result: HCV inh)
Cc1ccc2nc(/C(C#N)=C\c3ccc(Oc4ccc([N+](=O)[O-])cn4)cc3)[nH]c2c1	HCV inh inconclusive
COc1cccc(C(=O)Cn2c(=O)n(CCC(=O)NCC3CCCO3)c(=O)c3cc(OC)c(OC)cc32)c1 (stereo not drawn)	none (no result: Vaccinia mCherry, Vaccinia Venus)
COC(=O)c1cnc(Oc2ccc(NC(=O)NC(=O)c3ccccc3Cl)cc2)cc1C(F)(F)F	none
NCCCNc1nc(N)c([N+](=O)[O-])c(NC2CCCCC2)n1	Vaccinia mCherry inconclusive, Vaccinia Venus 3.16µM, HCV inh 12.6µM
Cc1c(C(=O)O)sc2nc(-c3cccs3)cc(C(F)(F)F)c12	none
CCOc1ccc(CNCCCSc2nnnn2C)cc1OC	none (no result: HCV inh)
O=C(NCc1n[nH]c(=S)n1-c1ccc(Br)cc1)c1ccc(S(=O)(=O)N2CCCCC2)cc1	none
COCCn1c(=O)[nH]c(=O)c2cc(C(=O)c3cc(Cl)ccc3O)cnc21	HCV inh 1.78µM
Cc1cc(C)c(C)c(OCCOCCN2CCN(C)CC2)c1	HCV inh 3.98µM
COc1ccc(-c2nc3cc(NC(=O)Cc4ccc(OC)c(OC)c4)ccc3o2)cc1	HCV inh 7.08µM (no result: Vaccinia mCherry, Vaccinia Venus)
Cc1ccccc1CNC(=O)C1CCCCN1S(=O)(=O)c1ccc(F)cc1 (stereo not drawn)	none (no result: HCV inh)
CCOc1ccc(-c2csc(/C(C#N)=C/c3ccc(Br)cc3)n2)cc1	none (no result: HCV inh)
Cc1ccc(NS(=O)(=O)c2cc([N+](=O)[O-])ccc2NNC(=S)Nc2cccc(Cl)c2)c(C)c1	HCV inh inconclusive
CCN(CC)S(=O)(=O)c1ccc(N2CCN(C)CC2)c(NC(=O)Nc2ccc(C)cc2)c1	none
COc1ccc(C2c3ccc4ccccc4c3Oc3ncn(CCCO)c(=N)c32)cc1 (stereo not drawn)	Vaccinia Venus inconclusive
Cc1cccn2cc(-c3ccc(NC(=O)Cc4ccccc4)cc3)nc12	Vaccinia Venus inconclusive
C=CCn1c(C)cc(C(=O)CSc2nc3ccccc3o2)c1C	HCV inh 22.4µM (no result: Vaccinia mCherry, Vaccinia Venus)
Cn1c(SCc2ccccc2F)nc2c([nH]c3ccccc32)c1=O	none (no result: HCV inh)
NC1(C(=O)O)C[C@H](C(=O)O)[C@H](C(=O)O)C1 (stereo partly drawn)	none (no result: HCV inh)
CCCOc1ccc(/C=C/C(=O)NC2CCCCC2)cc1OC	HCV inh inconclusive
Cc1oc(-c2ccc(Cl)cc2)nc1CS(=O)CC(=O)NCCCN1CCCC(C)C1 (stereo not drawn)	Vaccinia Venus inconclusive, HCV inh inconclusive
COc1ccc(-c2cc(-c3ccccc3)n3ncnc3n2)cc1	HCV inh inconclusive
CC(CNc1ccccc1O)C(=O)O (stereo not drawn)	Vaccinia mCherry 4.47µM, Vaccinia Venus 89.1µM
O=C(CN1C(=O)CC(c2ccco2)Sc2ccccc21)Nc1ccc2c(c1)OCCO2 (stereo not drawn)	HCV inh 11.2µM
CCCN1C(=O)N(c2cccc(C)c2)C(C)(O)CC1(C)C (stereo not drawn)	none (no result: Vaccinia mCherry, Vaccinia Venus)
Cc1onc(-c2ccc(Cl)cc2)c1-c1ccnc(SCC(=O)Nc2cc(Cl)cc(Cl)c2)n1	HCV inh 15.8µM
CN1CCN(CCNC(=O)c2ccc3nc(-c4ccc(F)cc4)c(-c4ccc(F)cc4)nc3c2)CC1	Vaccinia Venus inconclusive, HCV inh 2.24µM
Cc1ccc(C(=O)NC(=S)Nc2ccccc2N2CCCC2)cc1[N+](=O)[O-]	HCV inh inconclusive
Cc1oc(-c2ccc(Cl)cc2)nc1CS(=O)CC(=O)NCCCN1CCN(Cc2ccccc2)CC1 (stereo not drawn)	HCV inh 1.26µM (no result: Vaccinia mCherry, Vaccinia Venus)
O=C(CCCC(=O)Nc1ccc(Br)cc1)N/N=C/c1ccccc1	Vaccinia mCherry inconclusive
C=C(c1ccccc1C)[n+]1ccccc1	HCV inh inconclusive
COc1ccc(/C=C2\Sc3ccc(C(=O)N4CCOCC4)cc3N(C)C2=O)cc1	none (no result: Vaccinia mCherry, Vaccinia Venus)
O=C1C=C(Nc2ccccc2)c2ccccc2C1=O	Vaccinia mCherry inconclusive, Vaccinia Venus 7.9µM, HCV inh 8.9µM
Cc1c(C(=O)N2CCCC(c3ccccc3)C2)sc2ncnc(NCCc3ccccn3)c12 (stereo not drawn)	none (no result: HCV inh)
CCn1c(C)c(C(C)=O)c(N2CCN(c3ccccc3)CC2)nc1=S	none (no result: Vaccinia mCherry)
CCOc1cc(C=C(C(=O)OC)C(=O)OC)ccc1OCc1ccc([N+](=O)[O-])cc1	Vaccinia Venus 10µM, HCV inh 7.94µM (no result: Vaccinia mCherry)
CN(C)CCCNC(=S)Nc1ccc(-c2ccccc2)cc1	Vaccinia mCherry inconclusive, Vaccinia Venus inconclusive, HCV inh 11µM
COC(=O)c1ccc(NC(=S)NCCc2ccccc2C)cc1	none
Cc1cccc(-c2n[nH]c(=S)n2/N=C/c2ccco2)c1	none (no result: Vaccinia mCherry, Vaccinia Venus)
COCCCn1c(C(=O)N2CCOCC2)cc2c(=O)n3cccc(C)c3nc21	none
CN(C(=O)c1cc2nc(-c3ccco3)cc(C(F)(F)F)n2n1)c1ccc(OC(F)(F)Cl)cc1	none (no result: HCV inh)
C=CC1=C(C)C2=CC3=NC(=C(CC(=O)[O-])C4=NC(=C(C)C4=C([O-])[O-])C=c4[n-]c(c(C)c4CC)=CC1=N2)C(CCC(=O)[O-])C3C.[Cu+2].[Na+].[Na+].[Na+] (stereo not drawn)	none (no result: HCV inh)
Cc1ccc(N2C(=O)CC(c3ccccc3F)C3=C2COC3=O)cc1Cl (stereo not drawn)	none (no result: HCV inh)
CCn1c(C)c(C(C)=O)c(N2CCN(C(c3ccccc3)c3ccccc3)CC2)nc1=S	HCV inh 6.31µM
Cc1cccnc1NC(=O)c1ccc([N+](=O)[O-])o1	none
COc1ccc(CC(=O)Nc2cccc(-c3nnc(-c4cccc(C)c4)o3)c2)cc1OC	Vaccinia Venus inconclusive, HCV inh 6.31µM
Cc1ccnc(NC(=O)c2ccc([N+](=O)[O-])s2)c1	HCV inh 3.55µM (no result: Vaccinia mCherry, Vaccinia Venus)
CN(C(=O)c1cccc(NC(=O)Cc2cccc(NC(=O)C3CCCN(C(=O)CCc4ccccc4)C3)c2)c1)C1CCC1 (stereo not drawn)	Vaccinia mCherry inconclusive, Vaccinia Venus inconclusive, HCV inh 3.5µM
CC(C)Cc1nc(SCC(=O)N2CCCCC2)c2c(=O)n(C)c(=O)n(C)c2n1	HCV inh 25.1µM (no result: Vaccinia mCherry, Vaccinia Venus)
